Measured values as given in PubChem BioAssay AID590 (National Center for Advancing Translational Sciences (NCATS), 2007).
The whole screen tested about 59,000 compounds, of which about 6,500 (11%) were called active. Inconclusive results (about 15%) are left out. Rule as the data show it: active = max dye-equivalent concentration above about 10 nM; inconclusive = mostly about 1.1 nM to 9.6 nM; inactive = weaker than that. For the sample, actives were picked, then their nearest neighbours and some compounds at random.

Assay: qHTS Assay for Spectroscopic Profiling in A350 Spectral Region
Conditions: Compound autofluorescence, 340/450 nm, Alexa 350 dye-equivalents; active compounds read high

Structure (SMILES)	max dye-equivalent concentration
COC(=O)c1cn(CC(=O)NCc2cccs2)c2ccccc12	inactive
COCCn1c(=O)c(CCc2ccccc2)nc2cncnc21	88 nM (active)
CC1(C)C/C(=C(/C#N)C(N)=O)CCO1	inactive
COc1cccc(N(C(=O)c2ccn[nH]2)C2(C(=O)Nc3c(C)cccc3C)CCCCC2)c1	inactive
Cc1ccc(C)c(NS(=O)(=O)c2cc(Br)cnc2N)c1	inactive
CC(=O)c1cc(C#N)c(SCC(=O)C(C)(C)C)nc1C	inactive
Cc1ccccc1-c1nnn(CC(=O)c2ccc(S(=O)(=O)N3CCCC3)cc2)n1	inactive
CC12CCC(C(=O)N3CCN(c4ncccn4)CC3)(c3nc4ccccc4nc31)C2(C)C (stereo not drawn)	inactive
O=C(C1CCN(S(=O)(=O)c2cccs2)CC1)N1CCCCCC1	inactive
Cn1c2ccccc2c2c(C(=O)N3CCN(c4ccc(F)cc4)CC3)cn(C3CCCC3)c(=O)c21	13 nM (active)
CC1(C)CC(=O)C(C2=NC(C)(C)Cc3ccccc32)=C(O)C1	inactive
Cc1nn2c3cc(N4CCOCC4)ccc3nc2c2ccccc12	inactive
COCCn1c(=O)c(-c2cc(F)cc(F)c2)nc2cnc(N3CCNCC3)nc21	390 nM (active)
Cc1ccccc1NC(=O)c1cc(S(=O)(=O)N2CCOCC2)cs1	inactive
CCNS(=O)(=O)c1ccc(NC(=O)Nc2cccc(OC)c2)cc1	inactive
COc1ccc(CC(=O)Nc2ccc(-c3nnc(-c4ccc(C)cc4)o3)cc2)cc1	inactive
CCOc1ccccc1N=C1NC(=O)CS1	inactive
CCOC(=O)N1CCN(C(=O)c2ccc(S(=O)(=O)c3ccc(C)cc3)c(NC(C)=O)c2)CC1	inactive
CCC(C)Sc1nc2c(c(=O)[nH]c(=O)n2C)n1CC(O)COc1cccc2ccccc12 (stereo not drawn)	inactive
C=CCn1c2ccccc2c2nnc(SC(CC)C(=O)Nc3nc(C)c(C(=O)OCC)s3)nc21 (stereo not drawn)	56 nM (active)
CCOC(=O)c1cc2n(c1N)-c1ccccc1C2=O	inactive
Cc1ccc(N2CCN(S(=O)(=O)N(C)C)CC2)cc1Cl	inactive
CC(C)C(=O)N1CCN(CCN=CC2=C(O)CC(c3ccco3)CC2=O)CC1 (stereo not drawn)	inactive

Structure (SMILES)	max dye-equivalent concentration
Cc1cccc(N2CCN(C(=O)C3CCN(S(=O)(=O)c4cnc[nH]4)CC3)CC2)c1C	inactive
O=c1oc2cc(O)ccc2cc1-c1ccc(F)cc1	100 nM (active)
c1ccc(-c2cc(-c3nnc4sc(-c5ccccn5)nn34)[nH]n2)cc1	inactive
O=C(NCc1cccs1)C1CCN(S(=O)(=O)c2ccc3c(c2)OCCO3)CC1	inactive
CCOC(=O)CC1C(=O)NCCN1C(=O)COc1ccc(Br)cc1C (stereo not drawn)	inactive
O=C1c2ccccc2C(=O)N1CCCSc1ccccc1	inactive
Cc1cc(Br)ccc1NC(=O)C1CCCO1 (stereo not drawn)	inactive
COc1ccc(-c2cc(C(F)(F)F)nc(SCCC(=O)NCc3ccco3)n2)cc1	inactive
CCn1c(=N)c(S(=O)(=O)c2ccc(F)cc2)cc2c(=O)n3ccccc3nc21	780 nM (active)
NS(=O)(=O)c1cc(C(=O)O)c(Cl)c([N+](=O)[O-])c1Cl	inactive
CC1CCCN(c2ccc(C(=O)NCCc3ccccc3)cn2)C1 (stereo not drawn)	inactive
COc1cc(C2C(C#N)=C(C)NC3=C2C(=O)CC(C)(C)C3)ccc1O (stereo not drawn)	17 nM (active)
Cc1cccc2cc(C#N)c(N3CCCC3)nc12	37 nM (active)
Cc1ccc(C(=O)N2CCCCCC2)cc1Br	inactive
COCCn1c(C)cc(C(=O)CSc2ncnc3sc4c(c23)CCC4)c1C	inactive
CN(C)C(=O)/N=N\C(=O)N(C)C	inactive
CCOC(=O)c1cc2cc(C)ccc2[nH]1	inactive
CC(C)c1ccc(NC(=O)NC2CCCCC2)cc1	inactive
CC(=O)OC(C(=O)NC1CCCCC1)c1ccccc1 (stereo not drawn)	inactive
Cc1cc(=O)oc(C)c1C(=O)Nc1cnc2ccccc2c1	12 nM (active)
O=C(CSc1nnc(-c2ccccc2)o1)N1CCOCC1	inactive
Cc1nnc(SCC(=O)NCc2cccs2)[nH]c1=O	inactive
CN(C)C(=O)c1ccc(-c2cncnc2Nc2ccccc2)cc1	inactive

Structure (SMILES)	max dye-equivalent concentration
CCCCC(CCC(=O)Nc1ccc(C(=O)OCC)cc1)C(=O)O (stereo not drawn)	inactive
CCOC(=O)C1=C(C)NC(C)=C(C(=O)OCC)C1c1ccccn1	330 nM (active)
CC(=O)Nc1ccc(-c2nn3c(C)nnc3s2)cc1C	inactive
Cc1ccc(S(=O)(=O)N(C)CC(=O)NC2CCCC2)cc1	inactive
O=S(=O)(Nc1ccccn1)c1ccc(Oc2ccccc2)cc1	inactive
O=c1[nH]nc(Cc2ccccn2)c2ccccc12	inactive
Cc1ccc(S(=O)(=O)N2CCN(Cc3cccc(C)c3O)CC2)cc1	inactive
COc1ccc(OC)c(C(=O)CSc2nnc(-c3cccs3)o2)c1	150 nM (active)
CCCc1[nH]nc2c1C(c1c(C)nn(-c3ccccc3)c1Cl)C(C#N)=C(N)O2 (stereo not drawn)	inactive
Cc1nc2ccccc2c(=O)n1CCCn1ccnc1	inactive
CCOC(=O)c1ccc(CS(=O)c2ccc(Cl)cc2)o1 (stereo not drawn)	inactive
O=C(Oc1ccc2c(c1)CCC2)N1CCOCC1	inactive
COc1ccc2[nH]c3ccc(OC)cc3c2c1	150 nM (active)
Cc1ccc(C2(c3ccc(C)cc3)NC(=O)N(Cc3c(C)noc3C)C2=O)cc1	inactive
COc1ccccc1CCn1c(=O)c(-c2cn(C)c3ccccc23)nc2cncnc21	inactive
O=c1cc(CSc2ccc(Cl)cc2)nc(N2CCOCC2)[nH]1	inactive
CC(=O)OCc1cc(=O)n(C)c(=O)n1C	inactive
COCCNc1cc(-c2c(C)noc2C)ncn1	14 nM (active)
Cc1cc(C)cc(NC(=O)C2CCN(c3nc(C)cc(C)n3)CC2)c1	inactive
CS(=O)(=O)N1CCC2(CCN(c3ccncc3)CC2)CC1	inactive
Cc1ccc(CNC(=O)C2CCCN(S(C)(=O)=O)C2)cc1 (stereo not drawn)	inactive
CC1CN(C(=O)CN2C(=O)NC(C)(c3ccccc3)C2=O)CC(C)O1 (stereo not drawn)	inactive
